In PubChem BioAssay (NCI):
About 83,000 compounds went through this panel and 20% of them were active in at least one assay; those are over-represented in the sample as a whole.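 48-hour exposure, single concentration, 96-well plates; percent growth endpoint where 0 means no net growth. Active: below 10.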 Calls of active or inactive are those of the source.

System: MDA-MB-435 melanoma
Test: NCI-60 one-dose screen, 48 h (100 = growth as untreated, 0 = no growth, -100 = all killed)
Settings: 10 µM

Row | SMILES | growth
1 | N#Cc1ccc(-c2nn(-c3ccc(C(=O)O)cc3)cc2CNc2cc(Cl)cc(C(F)(F)F)c2)cc1 | 9.7% (active)
2 | CN1C(=O)N(C)C2SC(N/N=C/c3ccccc3F)=NC21 (configuration not stated) | -16.6% (active)
3 | COc1cc2c(cc1OC)/C(=C\c1sc(Nc3ccc(O)cc3)nc1O)C(C(=O)O)=N2 | -77.3% (active)
4 | CN1CCN(c2ccc(C(=O)/C=C/c3cc(C(F)(F)F)ccc3Cl)cc2)CC1 | -56.5% (active)
5 | CC(=O)c1cc(C(=O)c2ccc3c(c2)NC(=O)CO3)n2ccc3ccccc3c12 | 80.5% (inactive)
6 | COc1ccc(C(=O)NC(=S)N2CCN(c3ncnc4c3cnn4-c3ccccc3)CC2)cc1 | 84.8% (inactive)
7 | CC(=O)Nc1nc(-c2ccc(N3CCN(C)CC3)c(NS(=O)(=O)c3cccc4c(N(C)C)cccc34)c2)cs1 | 51.5% (inactive)
8 | O=[N+]([O-])c1ccc(-c2nc(-c3ccccc3)c(-c3ccccc3)n2-c2ccc(S(=O)(=O)Nc3ncccn3)cc2)cc1 | 46.5% (inactive)
9 | O=C(c1ccc(Cl)cc1)C1[C@H](c2ccc(Br)cc2)[C@@H](c2ccccc2)NC12C(=O)Nc1ccc(Br)cc12 (some centres not stated) | -88.8% (active)
10 | O=C(CSc1nnc(-c2c[nH]c3ccccc23)n1-c1ccccc1)c1ccc(Cl)cc1 | 79.2% (inactive)
11 | Cc1noc2c(Cc3ccccc3)nn(CC(=O)N/N=C/c3ccc(Cl)cc3)c(=O)c12 | 75.8% (inactive)
12 | O=C(NO)c1ccc(CNC(=O)[C@H]2Cc3c([nH]c4ccccc34)[C@H](c3ccc(Cl)cc3)N2)cc1 | 4.26% (active)
13 | COc1ccc(C(C)=C(c2ccc(OCCCN(C)C)cc2)c2ccc(OCCCN(C)C)cc2)cc1 | -99.9% (active)
14 | O=C(NCCCCC(c1ccc(F)cc1)c1ccc(F)cc1)NCCCc1cccnc1 | 11.9% (inactive)
15 | O=C(Nc1cccc(-c2cn(-c3ccc4oc(=O)ccc4c3)nn2)c1)Nc1cc(C(F)(F)F)cc(C(F)(F)F)c1 | 49% (inactive)
16 | CC(C)Sc1nc(NC2CC2)c(C#N)c(-c2ccccc2)n1 | 98.6% (inactive)
17 | COc1ccc(CN2[C@@H](C(=O)NCc3ccc(C(=O)NO)cc3)Cc3c([nH]c4ccccc34)[C@@H]2C)cc1 | -36.4% (active)
18 | COC1=C[C@]23CCC(=O)N2CCc2cc4c(cc2[C@@H]3[C@@H]1OC(=O)CCCC(C)C)OCO4 | 74.1% (inactive)
19 | C=CC(=O)Nc1ccc(C(=O)/C=C/c2ccc(N(C)CCF)cc2)c(O)c1 | -46.7% (active)

Row | SMILES | growth
20 | OCc1[nH]nc2cc(Nc3ncc4ccc(Br)c(OC5CCC(O)CC5)c4n3)ccc12 (configuration not stated) | -15.7% (active)
21 | OCCNc1oc(-c2ccccc2)nc1[P+](c1ccccc1)(c1ccccc1)c1ccccc1 | 4.92% (active)
22 | CCCCOc1ccc(Nc2nc3ccccc3nc2Nc2ccc(OCCCC)cc2)cc1 | 88.4% (inactive)
23 | C=C[C@@]12CN3CC[C@]1(O)[C@@](C(=O)OC)(CO2)c1[nH]c2ccccc2c1C3 | 32.7% (inactive)
24 | COc1ccc(NC(=O)CSc2nnc(-c3ccc4nc(-c5ccc(Cl)cc5)[nH]c4c3)o2)cc1 | -7.51% (active)
25 | Cc1ccc(-c2ccc(SCC(=O)Nc3ccc(Cl)c(C(F)(F)F)c3)nn2)cc1 | -18.8% (active)
26 | CN1CCN(Cc2ccc(NC(=O)c3cncc(C#Cc4cnc5ccc(N[C@H]6CCOC6)nn45)c3)cc2C(F)(F)F)CC1 | -79.6% (active)
27 | CN(C)c1ccc(/C=C/c2nc3ccccc3c(=O)n2CC(=O)Nc2ccccc2)cc1 | 60.2% (inactive)
28 | COc1ccccc1NCc1ccc(CO)n1-c1ccc(C)cc1 | 110% (inactive)
29 | Cc1ccc(-c2nc3ccc(C(=O)N=Nc4c(O)[nH]c5ccc(Cl)cc45)cc3[nH]2)cc1 | -61.5% (active)
30 | CN1CCN(c2ccc(Nc3nc(N4CCN(S(=O)(=O)c5ccc(Cl)cc5)CC4)c4sccc4n3)cc2)CC1 | -100% (active)
31 | N#Cc1c(-c2ccc(Cl)cc2)cc(-c2ccccc2)nc1OCc1ccccc1 | 96.1% (inactive)
32 | CN1CCO/C1=C(/NC(=O)c1ccc(Cl)cc1)[P+](c1ccccc1)(c1ccccc1)c1ccccc1 | 66.7% (inactive)
33 | O=C(Cc1ccc2c(c1)CN(C1CCC(=O)NC1=O)C2=O)NCCc1ccccc1 (configuration not stated) | 35% (inactive)
34 | N#Cc1c(NC(=O)c2ccc(C(F)(F)F)c(Cl)c2)sc2c1CCC(=O)C2 | -68.4% (active)
35 | COc1ccc2[nH]c(=O)c(CSc3nccc(-c4ccc(Cl)cc4)n3)cc2c1 | 55% (inactive)
36 | C=C1CCC2C3(C)COC(c4c(F)cccc4F)OC3CCC2(C)C1C/C=C1/C(=O)OCC1O (configuration not stated) | -9.65% (active)
37 | COc1ccc([C@H]2C(C(=O)c3ccc(Cl)cc3)C3(N[C@@H]2c2ccccc2)C(=O)Nc2ccc(Cl)cc23)cc1 (some centres not stated) | -57.5% (active)
